{"source": "PubChem BioAssay AID741", "about": "(SRMLSC, 2007)", "note": "Records with an inconclusive call do not appear. Activity calls are given as the source filed them. Rule as the data show it: active = toxicity enhancement factor above about 0.054; inconclusive = between about 0.00067 and that limit; inactive = weaker than that."}
{"experiment": "MRP-overexpressing cell chemosensitization – dose response (AID 741)", "details": "MRP-overexpressing cells, viability with/without cytotoxic drug; slope difference: measured here: slope difference tox minus reversal, stronger effect = higher value; toxicity enhancement factor: stronger effect = higher value; viability: measured here: viability series, compound alone, at 10 µM, stronger effect = lower value", "units": {"viability": "%"}}
{"compound": "COC(=O)Nc1ccc(S(=O)(=O)Nc2cccc3ccccc23)cc1", "viability": 77.7, "slope difference": -0.0221, "toxicity enhancement factor": "-0.0003 (inactive)"}
{"compound": "COc1ccc2cc([C@H](C)C(=O)O)ccc2c1", "toxicity enhancement factor": "-0.0066 (inactive)", "slope difference": -0.665, "viability": 96.6}
{"compound": "CCCCNc1c2c3c(cccc3n(C)c1=O)C(=O)c1ccccc1-2", "slope difference": -4.84, "viability": 32.4, "toxicity enhancement factor": "-0.0634 (inactive)"}
{"compound": "Cn1c(=O)c2c(nc(NC3CCCCC3)n2CC(O)COc2ccccc2)n(C)c1=O", "note": "(configuration not stated)", "slope difference": -0.557, "toxicity enhancement factor": "-0.0085 (inactive)", "viability": 68.8}
{"compound": "CCCCSc1nnc2n(CCc3ccccc3)c(=O)c3c4c(sc3n12)COC(C)(C)C4", "slope difference": 5.29, "toxicity enhancement factor": "0.189 (active)", "viability": 84.4}
{"compound": "CC1(C)CC(=O)C2=C(C1)N(c1cccc(O)c1)C1=C(C2)C(=O)CC(C)(C)C1", "viability": 87.2, "slope difference": 3.34, "toxicity enhancement factor": "0.0743 (active)"}
{"compound": "O=c1[nH]c2ccc(Br)cc2c(-c2ccccc2)c1N1CCOCC1", "toxicity enhancement factor": "0.0679 (active)", "viability": 74.8, "slope difference": 2.74}
{"compound": "CCc1cccc2c3c([nH]c12)C(CC)(CC(=O)O)OCC3", "note": "(configuration not stated)", "toxicity enhancement factor": "-0.0019 (inactive)", "viability": 92.5, "slope difference": -0.174}
{"compound": "O=C1Nc2cc(C(=O)N3CCN(Cc4ccccc4)CC3)ccc2SC1N1CCOCC1", "note": "(configuration not stated)", "toxicity enhancement factor": "-0.0007 (inactive)", "slope difference": -0.0531, "viability": 83.2}
{"compound": "Cc1nc(C)c(C)nc1C", "viability": 98.8, "slope difference": -0.412, "toxicity enhancement factor": "-0.004 (inactive)"}
{"compound": "O=C(O)Cc1ccc(-c2ccccc2)cc1", "toxicity enhancement factor": "-0.0033 (inactive)", "slope difference": -0.343, "viability": 99.6}
{"compound": "CCCN1C2=C(C(=O)CC(C)(C)C2)C(c2ccc(F)cc2)C2=C1c1ccccc1C2=O", "note": "(configuration not stated)", "viability": 64.6, "toxicity enhancement factor": "0.126 (active)", "slope difference": 3.28}
{"compound": "CSc1nnc(-c2cc3ccccc3cc2O)n1C", "toxicity enhancement factor": "-0.0016 (inactive)", "slope difference": -0.153, "viability": 101}
{"compound": "c1ccc2sc(N3CN(CCN4CCOCC4)CN(c4nc5ccccc5s4)C3)nc2c1", "toxicity enhancement factor": "-0.0158 (inactive)", "viability": 104, "slope difference": -1.81}
{"compound": "Cc1cccc(OCc2nnc(SCC(=O)c3ccccc3)o2)c1", "toxicity enhancement factor": "-0.007 (inactive)", "slope difference": -0.739, "viability": 97.4}
{"compound": "Cc1nn(C)c(C)c1NC(=O)CSc1nc(C2CC2)nc2c1cnn2-c1ccccc1", "slope difference": -1.07, "toxicity enhancement factor": "-0.0298 (inactive)", "viability": 27.3}
{"compound": "c1ccc(-c2nc(N3CCOCC3)c3ccccc3n2)nc1", "toxicity enhancement factor": "-0.0278 (inactive)", "slope difference": -2.79, "viability": 87}
{"compound": "CC(C(=O)O)c1ccc(-c2ccccc2)c(F)c1", "note": "(configuration not stated)", "toxicity enhancement factor": "-0.0042 (inactive)", "viability": 89, "slope difference": -0.412}
{"compound": "CC(Cc1ccc(O)c(O)c1)C(C)Cc1ccc(O)c(O)c1", "note": "(configuration not stated)", "slope difference": -0.864, "toxicity enhancement factor": "-0.009 (inactive)", "viability": 86.2}
{"compound": "COc1ccc(Cl)cc1C(=O)Nc1ccccc1N1CCN(C(=O)C(C)C)CC1", "viability": 75.7, "toxicity enhancement factor": "-0.0048 (inactive)", "slope difference": -0.352}
{"compound": "CN1C(C(=O)Nc2ccccn2)=C(O)c2sccc2S1(=O)=O", "toxicity enhancement factor": "-0.0064 (inactive)", "slope difference": -0.669, "viability": 103}
{"compound": "CCN(CC)C(=O)CSc1nc2c(sc(=S)n2-c2ccccc2)c(=O)n1Cc1ccco1", "viability": 87.8, "toxicity enhancement factor": "0.0846 (active)", "slope difference": 3.95}
{"compound": "COc1ccc(NC(=O)C2C3C=CC(C3)C2C(=O)NCc2ccccn2)c(OC)c1", "note": "(configuration not stated)", "slope difference": -1.73, "viability": 88.7, "toxicity enhancement factor": "-0.0167 (inactive)"}
{"compound": "Cc1cccc2cc(CN(Cc3nnnn3Cc3ccco3)C3CCCC3)c3nnnn3c12", "slope difference": -1.43, "toxicity enhancement factor": "-0.027 (inactive)", "viability": 51.1}
{"compound": "CCn1c(N)c(C(=O)N2CCOCC2)sc1=S", "viability": 101, "toxicity enhancement factor": "-0.0052 (inactive)", "slope difference": -0.557}
{"compound": "CCc1nc(SCC(=O)Nc2c(C)nn(C)c2C)c2cnn(-c3ccccc3)c2n1", "viability": 79.1, "toxicity enhancement factor": "-0.0042 (inactive)", "slope difference": -0.333}
{"compound": "CC(C)CCn1c(=O)c2ccccc2n2c(CN(C)Cc3ccccc3)nnc12", "toxicity enhancement factor": "0.0598 (active)", "slope difference": 2.35, "viability": 82.3}
{"compound": "c1ccc2c(N3CCOCC3)nc(-c3ccncc3)nc2c1", "toxicity enhancement factor": "-0.0239 (inactive)", "slope difference": -1.84, "viability": 66.1}
{"compound": "CCCCCC(O)c1cccc(OCc2ccc3ccccc3n2)c1", "note": "(configuration not stated)", "slope difference": -0.009, "viability": 102, "toxicity enhancement factor": "-0.0001 (inactive)"}
{"compound": "COc1ccc(C)cc1-n1c(N)c(C#N)c(C#N)c1-c1ccc(OC)c(OC)c1OC", "viability": 61.5, "slope difference": 2.33, "toxicity enhancement factor": "0.077 (active)"}
{"compound": "CCOC(=O)c1sc(NC(=O)CSc2nnc(-c3ccco3)n2CC)c(C(=O)OCC)c1C", "slope difference": 3.89, "toxicity enhancement factor": "0.364 (active)", "viability": 54.8}
{"compound": "COC(=O)C(C)Sc1nnc2n(-c3cccc(C)c3)c(=O)c3c4c(sc3n12)CCCC4", "note": "(configuration not stated)", "viability": 85.9, "toxicity enhancement factor": "0.061 (active)", "slope difference": 2.9}
{"compound": "COC(=O)Nc1ccc(S(=O)(=O)Nc2ccc(O)cc2)cc1", "slope difference": -0.156, "toxicity enhancement factor": "-0.0016 (inactive)", "viability": 90.5}
{"compound": "N#CC1=C(N)N(c2ccccc2)C2=C(C(=O)CCC2)C1c1ccccc1", "note": "(configuration not stated)", "viability": 70.1, "slope difference": 4.41, "toxicity enhancement factor": "0.144 (active)"}
